Test systems include SR leukemia; RPMI-8226 leukemia; OVCAR-8 ovarian; OVCAR-5 ovarian; OVCAR-4 ovarian; SK-OV-3 ovarian; IGROV1 ovarian; OVCAR-3 ovarian; HS 578T breast; NCI/ADR-RES ovarian.
What all share (assay): NCI-60 one-dose screen, 48 h (100 = growth as untreated, 0 = no growth, -100 = all killed)
Conditions in all cases: 10 µM unless noted

About 83,000 compounds went through this panel and 20% of them were active in at least one assay; those are over-represented in the sample as a whole.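 Activity criterion: percent growth below 10, measured after cells in 96-well plates were exposed to a single compound concentration for 48 hours.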 Values without a mark were called inactive. Active and inactive are the calls of the source.

As to `COc1cc(/C=C/C(=O)/C=C(/C=C/c2ccc(OC(C)=O)c(OC)c2)OB(F)F)ccc1OC(C)=O`, the growth in the test on SR leukemia was -2.62% (active); with RPMI-8226 leukemia, 14.3%; in the test on OVCAR-8 ovarian, 20%; with OVCAR-5 ovarian it was 104%; in the test on OVCAR-4 ovarian, 69.6%; in the test on SK-OV-3 ovarian, 94.8%. Besides, the growth is 65.5% in the test with IGROV1 ovarian, 18.9% with OVCAR-3 ovarian, 76.2% in the test on HS 578T breast and 43.6% in the test on NCI/ADR-RES ovarian.

In the case of `c1cc(C2CCCCC2)ccc1OCCCCCCN1CCNCC1`, the growth is -4.39% (active) with SR leukemia; -31% (active) in the test with RPMI-8226 leukemia; 48% in the test with OVCAR-8 ovarian; 41.3% with OVCAR-5 ovarian; 41.6% with OVCAR-4 ovarian; 83.8% in the test with SK-OV-3 ovarian. Besides, the growth was 8.79% (active) in the test with IGROV1 ovarian, 40.5% in the test on OVCAR-3 ovarian, 51.9% in the test with HS 578T breast and 54.1% in the test with NCI/ADR-RES ovarian.

As to `CCOC(=O)C1=C(C(F)(F)F)NC(=O)NC1CN1C(=O)c2ccccc2C1=O` (stereo not given), the growth was 5.85% (active) in the test on SR leukemia; 82.6% in the test with RPMI-8226 leukemia; 114% in the test with OVCAR-8 ovarian; 94.2% in the test on OVCAR-5 ovarian; 110% with OVCAR-4 ovarian; 121% in the test with SK-OV-3 ovarian. Moreover, the growth is 122% in the test with IGROV1 ovarian, 129% in the test with OVCAR-3 ovarian, 111% in the test on HS 578T breast and 107% with NCI/ADR-RES ovarian.

Take `O=P(OCCCl)(OCCCl)C(O)c1ccccc1Cl` (stereo not given): the growth in the test on SR leukemia is 89.3%; in the test on RPMI-8226 leukemia, 110%; with OVCAR-8 ovarian it was 104%; in the test with OVCAR-5 ovarian, 107%; in the test on OVCAR-4 ovarian, 111%; with SK-OV-3 ovarian, 104%. Besides, the growth is 98.6% in the test with IGROV1 ovarian, 96.8% with OVCAR-3 ovarian, 106% with HS 578T breast and 109% with NCI/ADR-RES ovarian.

Take `CCCC[N+](C)(N)CCCC`: the growth in the test with SR leukemia was 92.1%; in the test with RPMI-8226 leukemia, 94.3%; in the test with OVCAR-8 ovarian, 99.2%; in the test on OVCAR-5 ovarian it was 103%; with OVCAR-4 ovarian, 108%; in the test with SK-OV-3 ovarian, 102%. The growth in the test on IGROV1 ovarian was 119%; in the test with OVCAR-3 ovarian, 113%; in the test with HS 578T breast, 115%; in the test with NCI/ADR-RES ovarian, 119%.

For the compound `CC[C@H](Nc1ncnc2nc[nH]c12)c1nc2cccc(NCc3ccc(C(=O)NO)nc3)c2c(=O)n1-c1ccccc1`, the growth with SR leukemia is 11.6%; in the test on RPMI-8226 leukemia, 6.61% (active); in the test on OVCAR-8 ovarian, 36.9%; in the test with OVCAR-5 ovarian it was 84.9%; with OVCAR-4 ovarian, 70.4%; in the test on SK-OV-3 ovarian, 80.8%. Moreover, the growth with IGROV1 ovarian was 30.9%; in the test on OVCAR-3 ovarian, 41.5%; in the test on HS 578T breast it was 13.8%; in the test with NCI/ADR-RES ovarian it was 106%.

Consider `O=C(/C=C/c1ccc(Br)cc1)c1ccccc1`, for which the growth is 4.53% (active) in the test on SR leukemia; 1.56% (active) with RPMI-8226 leukemia; 91.9% in the test with OVCAR-8 ovarian; 113% in the test with OVCAR-5 ovarian; 96.3% in the test on OVCAR-4 ovarian; 111% with SK-OV-3 ovarian. The growth with IGROV1 ovarian was 87.3%; with OVCAR-3 ovarian, 93.3%; in the test with HS 578T breast it was 100%; in the test on NCI/ADR-RES ovarian, 99.5%.

For the compound `CC(C)OC(=O)c1ccc2n1CCCc1cnc(Nc3ccccc3)nc1-2`, the growth in the test on SR leukemia is 35.4%; with RPMI-8226 leukemia, 58.4%; with OVCAR-8 ovarian, 82.4%; with OVCAR-5 ovarian it was 93.8%; with OVCAR-4 ovarian it was 61.4%; with SK-OV-3 ovarian, 97%. Moreover, the growth in the test with IGROV1 ovarian was 83.7%; in the test on OVCAR-3 ovarian, 84.7%; in the test with HS 578T breast it was 99%; in the test on NCI/ADR-RES ovarian, 69.7%.

With `Cc1nc2c(nnn2-c2ccccc2)c2nc(-c3ccccc3)oc(=O)c12`, the growth in the test with SR leukemia was 105%; with RPMI-8226 leukemia, 113%; in the test on OVCAR-8 ovarian, 111%; with OVCAR-5 ovarian it was 105%; in the test with OVCAR-4 ovarian, 115%; in the test with SK-OV-3 ovarian, 115%. Moreover, the growth in the test on IGROV1 ovarian was 111%; in the test on OVCAR-3 ovarian it was 117%; in the test with HS 578T breast, 107%; in the test on NCI/ADR-RES ovarian, 112%.

On to `COc1ccc2nc3cc(Cl)ccc3c(NCCCNC(C)=O)c2c1`, for which the growth in the test with SR leukemia is 21%; in the test with RPMI-8226 leukemia, 37.2%; in the test with OVCAR-8 ovarian, 26.8%; in the test with OVCAR-5 ovarian, 39.1%; in the test with OVCAR-4 ovarian, 49.2%; with SK-OV-3 ovarian it was 49.7%. For the same compound, the growth with IGROV1 ovarian is 36.2%; with OVCAR-3 ovarian it was 45.8%; with HS 578T breast, 60.4%; in the test with NCI/ADR-RES ovarian it was 41.4%.

Consider `C/C=C/C/C=C/[C@H](C)C[C@H](O)[C@@H]1C[C@@H]2O[C@H]2/C=C/[C@@H]2OC(C)(C)O[C@H]2/C=C/C[C@H](C)CC(=O)O1`, for which the growth in the test with SR leukemia is 18.8%; with RPMI-8226 leukemia, -5.18% (active); in the test on OVCAR-8 ovarian it was 15.8%; in the test with OVCAR-5 ovarian, 68.5%; in the test with OVCAR-4 ovarian, 23.3%; in the test on SK-OV-3 ovarian, 88.5%. The growth was 25.2% in the test on IGROV1 ovarian, 21.5% in the test on OVCAR-3 ovarian, -18.8% (active) in the test on HS 578T breast and 7.52% (active) with NCI/ADR-RES ovarian.

`Cc1ccc(C(C)C)c(OCc2ccc(C(=O)N/N=C/c3cccc(O)c3O)cc2)c1`: the growth was 9.44% (active) with SR leukemia; 28.8% in the test on RPMI-8226 leukemia; 23.7% with OVCAR-8 ovarian; 70.3% in the test with OVCAR-5 ovarian; 27.8% in the test on OVCAR-4 ovarian; 66.1% with SK-OV-3 ovarian. Also, the growth with IGROV1 ovarian was 40.8%; in the test on OVCAR-3 ovarian, 20.4%; in the test with HS 578T breast it was 76.8%; in the test with NCI/ADR-RES ovarian it was 1.46% (active).

As for `CCC1(CC)C(OC)NC(Br)=C(C#N)C1(C#N)C(N)=O` (stereo not given), the growth in the test on SR leukemia is 57.5%; in the test with RPMI-8226 leukemia, 132%; in the test with OVCAR-8 ovarian it was 106%; in the test on OVCAR-5 ovarian, 249%; in the test on OVCAR-4 ovarian, 110%; in the test on SK-OV-3 ovarian it was 114%. The growth with IGROV1 ovarian is -8.89% (active); in the test on OVCAR-3 ovarian it was 119%; in the test on HS 578T breast, 96.5%; with NCI/ADR-RES ovarian, 124%.

With `COc1ccccc1Cn1cc2c(c1)-c1oncc1CC2`, the growth was 16% with SR leukemia; 32.5% in the test on RPMI-8226 leukemia; 36.2% with OVCAR-8 ovarian; 35.2% with OVCAR-5 ovarian; 49.2% with OVCAR-4 ovarian; -18.2% (active) in the test on SK-OV-3 ovarian. The growth was 16.2% with IGROV1 ovarian, -29.3% (active) with OVCAR-3 ovarian, 8.86% (active) in the test on HS 578T breast and -2.96% (active) in the test with NCI/ADR-RES ovarian.

The values above are taken from PubChem BioAssay (NCI).
